Source: PubChem (National Center for Advancing Translational Sciences (NCATS))
Luc counter: counter-screen: inhibitors of Kinase-Glo firefly luciferase; Kinase-Glo luciferase, ATP luminescence, 8 min; Q27757; Potency, µM (doses to about 38.3 µM), for inactives: at the highest dose activity change, negative = inhibition, actives largely listed as inhibitors; 200,000 tested, 0.28% active; note: nearly all actives have a fitted effect of over 60% in size
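Luminescence was the read-out, taken after 8-minute incubation at ambient temperature. Luciferase turned over luciferin with 10 uM ATP in imidazole pH 7.2 buffer containing KCl, MgCl2, Tween 20 and BSA.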
RORg inh: ROR gamma (mouse) transcription inhibition; 310,000 tested, 5.4% active; Potency, µM (titrated, usually from 53.6 µM), inactives show at the highest dose activity change, negative = inhibition, most hits filed as inhibitors; P51450; Drosophila S2 Gal4-RORgamma UAS-luciferase reporter, 20 h; note: nearly all actives have a fitted effect of over 60% in size
Target sequence (P51450 whole entry, looked up, the tested form may be a part): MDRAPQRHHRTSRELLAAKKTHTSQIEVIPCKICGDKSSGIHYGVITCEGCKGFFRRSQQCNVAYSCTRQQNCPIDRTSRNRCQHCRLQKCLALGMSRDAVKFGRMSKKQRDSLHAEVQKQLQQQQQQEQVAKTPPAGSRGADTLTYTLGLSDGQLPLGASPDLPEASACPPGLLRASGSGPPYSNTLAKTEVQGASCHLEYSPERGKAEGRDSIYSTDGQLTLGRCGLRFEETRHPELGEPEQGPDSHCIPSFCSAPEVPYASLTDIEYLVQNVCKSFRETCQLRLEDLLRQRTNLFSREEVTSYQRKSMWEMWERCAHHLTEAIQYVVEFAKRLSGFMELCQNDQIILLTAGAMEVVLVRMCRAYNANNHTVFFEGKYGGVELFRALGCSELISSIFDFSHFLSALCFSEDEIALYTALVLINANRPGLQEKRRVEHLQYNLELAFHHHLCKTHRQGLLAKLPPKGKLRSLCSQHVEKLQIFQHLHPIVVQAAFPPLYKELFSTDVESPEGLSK
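Schneider cells (Drosophila), stable Gal4 DBD–ROR gamma + UAS-luc; 1 hr cmpd preincubation; Cu2+ induction 700 uM final; 20 hr ambient; luminescence.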
VP16 counter: inhibits Gal4-VP16 luciferase reporter, ROR gamma counter-screen; Drosophila S2 Gal4-VP16 UAS-luciferase, luminescence, 20 h; Potency, µM (highest dose often 53.6 µM), without a hit: at the highest dose activity, negative = inhibition, actives largely listed as inhibitors; 310,000 tested, 3.5% active; AID 2546;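 note: Gal4-VP16 expression switched on by copper sulfate through the metallothionein promoter; nearly all actives have a fitted effect of over 50% in size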
An asterisk follows results filed as active; ? = inconclusive; . = no result shown; [ ] = dose if it differs, or a comment. The list is not random: actives were taken first. Their share in the collection is about 6.2%. Calls come from the whole dose curve; as a rule, active = well fitted curve in the direction sought with a large enough effect; inconclusive = small, poorly fitted or top-dose-only effect, or another doubt; inactive = no such curve, though single readings can be large; an effect the other way counts as inactive or inconclusive. % is set by controls: 0 for no effect and ±100 for the full control effect; potency is the fitted concentration of half-maximal effect.

SMILES | Luc counter | RORg inh | VP16 counter
CCc1noc(C)c1C(=O)OCC(=O)NC(=O)c1ccccc1OC | . | ? | -4%
CCN(CC)c1cccc(OC2=NS(=O)(=O)c3ccccc32)c1 | . | 12% | -9%
C/C(CC(=O)NC12CC3CC(CC(C3)C1)C2)=N\NC(=O)c1cnccn1 | -2% | 13µM* | ?
CCCn1c(CCNc2nc(-c3ccc(Cl)c([N+](=O)[O-])c3)cs2)nc2cc(Cl)c(Cl)cc21 | . | ? | -5%
O=C(CCCN1C(=O)/C(=C\c2cccs2)SC1=S)Nc1ccc(C(=O)O)cc1 | -2% | 8% | -12%
CCCCc1cc2c(cn1)=C(OC(=O)c1ccc(Cl)nc1)C(C)(OC(=O)CC)C(=O)C=2 (stereo not drawn) | -4%[7.66 µM] | . | .
O=C(NCc1ccc(F)cc1)C(=O)Nc1nc(C23CC4CC(CC(C4)C2)C3)cs1 | 17% | 5.6µM* | 4µM*
C[C@H](NC(=O)C1CCN(S(=O)(=O)c2ccccc2)CC1)C(=O)NCc1cccc(C(F)(F)F)c1 | . | 22% | 2%
CCCCNC(=S)NNC(=O)c1csc(C)c1C | -1% | ? | 14µM*
COc1ccc(NC(=S)N2CCC(Cc3ccccc3)CC2)cc1OC | . | 13µM* | 16µM*
CCn1nc(NC(=O)Cc2ccc(OC)cc2)c2cc3cc(C)ccc3nc21 | . | -1% | -9%
CCOC(=O)c1ccc(COc2ccc(C(C)C)cc2)o1 | . | -38% | -10%
COC(=O)c1ccc(C(NC(=O)OCc2ccccc2)/C(=C/[C@@H](C)C(=O)N(C)Cc2cccnc2)c2cccnc2)cc1 (stereo partly drawn) | -2% | 24% | -6%
S=C(NCCc1ccccn1)Nc1ccccc1 | -1% | 20µM* | ?
Cc1cccc(C)c1O | . | 26% | 0%
Clc1ccc(OCCNCCc2ccccc2)cc1 | . | -29%[1.91 µM] | 13%
O=Cc1c2[nH]c3ccccc3c2cc2[nH]c3ccccc3c12 | -1% | -14% | 17%
CCOc1ccc(CCN2C(=O)C3C4C=CC(C4)C3C2=O)cc1OCC (stereo not drawn) | 2% | ? | -3%
Cc1cccc2cc(CN(CC3CCCO3)C(=O)c3ccco3)c3nnnn3c12 (stereo not drawn) | -1% | -1% | -8%
CCCCNC(=O)c1onc(CSc2ccc(F)c(F)c2)c1C(=O)O | 2% | 13% | 3%
COc1ccccc1-c1ccc(SCC(=O)NC2CCCCC2)nn1 | . | -23% | -3%
Cc1cc(C)c(S(=O)(=O)Nc2ccc(C(=O)O)c(O)c2)cc1C | -4% | . | .
O=C(O)Cn1cc(CN2CCOCC2)c2ccccc21 | . | 2%[1.91 µM] | 6%
CN(C(=O)COC(=O)CNC(=O)c1ccc2ccccc2c1)c1c(N)n(Cc2ccccc2)c(=O)[nH]c1=O | . | -12% | 11%
O=C(Nc1ccc(F)cc1)c1cccc2ccccc12 | . | 14% | 23%
SMILES | Luc counter | RORg inh | VP16 counter
CNC(=S)Nc1ccc(C)c(NC(=S)NC)c1 | -1% | ? | -17%
CO[C@]1(C2=NCCN2)COc2ccccc2O1 | 1% | -1% | 6%
COc1ccccc1-c1nccc(-n2ccnc2)n1 | 1% | -22% | 2%
O=C(CN1CCN(S(=O)(=O)c2ccc(Br)cc2)CC1)c1ccc(O)c(O)c1 | . | -24% | 15%
Cc1ccc(NC(=O)NCc2ccc3c(c2)OCO3)cc1C | . | -24% | 4%
Nc1ccc(SCc2nc3cccc4c3n2CCC4)cc1 | . | -39% | -3%
CCc1n[nH]c(=S)n1/N=C/c1ccc(N(C)c2ccccc2)cc1 | 6% | 4.5µM* | ?
Cc1cc(NS(=O)(=O)c2ccc(NC(=S)NC(=O)/C=C/c3ccccc3)cc2)no1 | . | ? | 0%
CCCOc1ccc(C(=O)NNC(=S)NC(=O)c2ccco2)cc1 | . | -34% | -20%
CCN(c1ccccc1)S(=O)(=O)c1cc(C(=O)Nc2ccccc2Cl)ccc1F | 3% | 35% | ?
O=C(NNC(=O)c1cccs1)c1ccc(F)cc1 | . | 8% | 5%
CCOc1ccc(CN2CCNC(=O)C2CC(=O)NCCc2ccccn2)cc1 (stereo not drawn) | . | -16% | 15%
CCOC(=O)c1sc2nc(-c3ccccc3)ccc2c1N | -4% | 2.5µM* | ?
C=CCc1cccc2cc(C(=O)OCC(=O)c3ccccc3)c(=O)oc12 | -6% | 6% | 10%
CC(C)c1ccc(OCC(=O)NC2=NCCS2)cc1 | -10% | 14µM* | -22%[10 µM]
O=c1c2ccccc2[nH]c(=S)n1CCN1CCc2ccccc2C1 | . | 11µM* | ?
Cc1nc2c3ccccc3nc(NNC(=O)CCC(=O)NCCC(C)C)n2n1 | -2% | -4% | 3%
COCC(=O)N1CCC2(CCN(Cc3ccc(C#N)cc3)CC2)CC1 | -1% | 11% | -4%
CNC(=S)NNC(=O)c1ccccc1Cl | . | ? | -3%
CCN(CC)c1ccc(/C=N/Nc2nc(C)cc(C)n2)cc1 | . | 1µM* | 13µM*
Cc1cc(N/N=C/c2ccncc2)nc2ccccc12 | 1% | ? | -2%
O=C(NC1=NCCS1)c1cc(-c2cccc(Br)c2)nc2ccccc12 | -2% | 7.1µM* | ?
Oc1ccc(CNc2ccccc2)c2cccnc12 | 0% | 16µM* | 0.79µM*
Cc1cc2oc(=O)cc(CN3CCN(C/C=C/c4ccccc4)CC3)c2cc1O | -5% | ? | 35µM*
Cn1cccc1/C=N\NC(=O)Cc1ccc(Br)c2ccccc12 | 1% | ? | 11µM*
SMILES | Luc counter | RORg inh | VP16 counter
CCCCOC(=O)c1ccc(NC(=S)NC(=O)c2ccco2)cc1 | . | 11µM* | ?
COC(=O)C1C(c2ccc(OC)cc2)Nc2nnc(C(F)(F)F)n2C1(C)O (stereo not drawn) | 1% | 0% | -16%
CSCCC(NC(=O)CCC(=O)OCC(=O)[C@@]1(O)CCC2[C@@H]3CCC4=CC(=O)C=C[C@]4(C)C3[C@@H](O)C[C@@]21C)C(=O)O (stereo partly drawn) | . | 1% | 6%
CCC1Sc2ccc(S(=O)(=O)N3CCN(c4ccccc4)CC3)cc2NC1=O (stereo not drawn) | . | ? | -21%
COc1ccc(-n2cc3ccc([N+](=O)[O-])cc3n2)cc1 | . | -18% | -14%
CC(=O)c1ccc(NC(=O)CN2C(=O)CCC2=O)cc1 | 6% | 3% | 1%
Fc1ccc(NC2=NCCCCC2)cc1 | 3% | -1% | 2%
CC1CN(C(=O)Cn2c(=O)oc3ccccc32)CC(C)O1 (stereo not drawn) | . | -6% | 2%
O=c1[nH]ncc(N/N=C\c2cccs2)c1Cl | -2% | -7% | ?
C/C(=N/NC(=S)Nc1cccc(C)c1)c1cccc([N+](=O)[O-])c1 | -1% | 2.8µM* | 10µM*
CCCN1CNC(=S)N(c2ccc(C)cc2C)C1 | . | 4µM* | ?
O=C(O)CSCC(=O)N1CCN(c2cc(C(F)(F)F)nc3ccccc23)CC1 | . | -9% | -1%
